Data on 4 molecules can be found in PubChem BioAssay (NCI).

Structures are written as SMILES. About 83,000 compounds went through this panel and 20% of them were active in at least one assay; those are over-represented in the sample as a whole.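 Values shown are percent growth following 48 h exposure of cells in 96-well plates to a single concentration of compound; below 10 was considered active.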 Activity calls are given as the source filed them.

For the experiment, the system named is HL-60(TB) leukemia. Briefly: NCI-60 one-dose screen, 48 h (100 = growth as untreated, 0 = no growth, -100 = all killed). Particulars: 10 µM unless noted.
On to `Cn1cc(-c2csc(-c3cn(C)c4ccccc34)n2)c2cnccc21`, for which the growth is -41.4% (active).

Regarding `Cc1ccc(C(=O)Nc2cccc(F)c2)cc1NC(=O)C1(c2ncnc3[nH]ccc23)CC1`, the growth was 64.7% (inactive).

For `CC(C)C1=NOC(=O)C1=Cc1cn(-c2ccccc2)nc1-c1ccc(Br)cc1`, the growth is -28.8% (active).

Turning to `C[C@H](C(=O)N(CCc1ccc(Cl)c(Cl)c1)Cc1cncs1)[C@@H]1CC[C@H](C[C@H](C)n2cc(CN3CCC(c4ccc(Cl)cc4)CC3)nn2)O1`, the growth was -71.2% (active).
